This note sets out measurements from PubChem BioAssay (NCI).

“And” between values parts separate entries of the source, which are not always exact repeats. Equal entries are not always repeated. Compounds without any hit were thinned out: in the full panel of roughly 83,000, 20% have a hit.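 Compound tested at a single concentration for 48 hours in 96-well plates; a percent growth value below 10 was scored as active.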 A number with no mark means an inactive call. The source made the active and inactive calls.

The assay relates to MOLT-4 leukemia. Put plainly: NCI-60 one-dose screen, 48 h (100 = growth as untreated, 0 = no growth, -100 = all killed). The conditions noted are these: 10 µM unless noted.
Regarding `CC1=C[C@H]2c3c(c(O)c(O)c4oc5cc(O)cc(O)c5c(=O)c34)[C@H](c3cc(O)c(O)c4oc5cc(O)cc(O)c5c(=O)c34)[C@H]2C(C)(C)C1`, the growth is 7.66% (active) and -18.8% (active).
`COc1ccc(/C(C#N)=C/c2ccccn2)cc1`: the growth was 96.7% and 103%.
Turning to `CC(=O)Oc1cc(C(=O)O)cc(OC(C)=O)c1OC(C)=O`, the growth was 116% and 94.1%.
Regarding `COc1ccc(Cn2c(NCCN=C(N)N)nc(=O)n(Cc3ccc(F)cc3)c2=O)cc1`, the growth was 84.6% and 88.4%.
